Results taken from PubChem BioAssay AID687010 (National Center for Advancing Translational Sciences (NCATS), 2013).
Activity calls are given as the source filed them.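 The calls were made as follows: active = a significant rise in survival of treated spinal muscular atrophy model mice compared with vehicle-treated controls; inactive = no significant rise in survival.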

Assay: Extended Characterization of SMN2 Inhibitors: Survival Studies
Settings: SMNdelta7 SMA mice, 50 mg/kg i.p. twice daily
Text: Spinal muscular atrophy (SMA) is caused by insufficient levels of the survival motor neuron protein SMN. The SMN locus on chromosome 5q13 contains two inverted copies of SMN called SMN1 and SMN2 which are 99% identical at the amino acid level. SMN1 is a fully functional protein and SMN2 skips exon 7 90% of the time. Skipping of exon 7 produces non-functional protein product. 10% of the SMN2 protein includes exon 7 and is fully functional. In the SMA disease state, mutations in the SMN1 locus are the cause of the disease state. Because only 10% of SMN2 is of the fully functional form, it is not sufficient to overcome the deficiency produced by the loss of the SMN1 product. A therapy that either increase the amount of SMN2 product made or to increase the inclusion of exon 7 has been proposed for the treatment of SMA. We have previously filed a probe report and have now done further SAR and further characterized the resulting compounds in mice studies. […]
Studies were approved by the National Institute of Neurological […] and Stroke Animal Care Committee and performed in accordance with the National Institutes of Health Guide for the Care and Use of Laboratory Animals. […] For survival studies, litters were maintained and kept with the mother until P21, after which if any SMA pups survived they were weaned and continued to be monitored.

SMILES	outcome
O=C(O)C1CCN(c2ncc(-c3ccc4c(c3)OCCCO4)s2)CC1	active; yes
